We go through eight compounds from PubChem BioAssay (EPA / NIEHS).

Assay [1] can be described thus: CEETOX_H295R_OHPROG: CeeTox H295R High-throughput Steroidogenesis Assay for OH-Progesterone (OHPROG) (AID 2283435).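 As to AC50: human adrenal H295R cells primed 48 h with 10 µM forskolin.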 The note with it: actives raise or lower the signal. The essentials:
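H295R adrenal cells prestimulated 48 h with 10 uM forskolin, then exposed 48 h to chemical (0.1% DMSO final). 17alpha-hydroxyprogesterone in medium quantified by HPLC-MS/MS; bidirectional fit versus DMSO, with MTT viability measured in the same wells.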

The nature of assay [2]: CEETOX_H295R_CORTIC: CeeTox H295R High-throughput Steroidogenesis Assay for Corticosterone (CORTIC) (AID 2283437).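 Also: corticosterone secreted into medium quantified by mass spectrometry.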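 As to AC50: human H295R adrenal cells prestimulated with forskolin before chemical exposure.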 The following applies: actives raise or lower the signal. Summed up: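 Corticosterone secreted into medium is measured by reverse-phase HPLC with tandem MS following liquid-liquid extraction. Cells are forskolin-stimulated (10 uM, 48 h) before 48 h test exposure; activity fitted in both directions against DMSO.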

The nature of assay [3]: CEETOX_H295R_CORTISOL: CeeTox H295R High-throughput Steroidogenesis Assay for Cortisol (AID 2283438).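 Also: cortisol secreted into medium quantified by LC-MS/MS.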 The following applies: actives raise or lower the signal. Summed up: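 Forskolin-primed H295R cells (10 uM, 48 h) treated 48 h with test chemical in 0.1% DMSO. Cortisol in medium quantified by MTBE extraction and HPLC-MS/MS; bidirectional fit vs DMSO, MTT viability in same wells.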

Assay [4] is described as follows: CEETOX_H295R_DOC: CeeTox H295R High-throughput Steroidogenesis Assay for DOC (AID 2283439). The following applies: actives raise or lower the signal. The essentials: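 H295R cells prestimulated 48 h with 10 uM forskolin, then exposed 48 h to test chemical (0.1% DMSO final). Medium 11-deoxycorticosterone measured by HPLC-MS/MS after MTBE extraction; bidirectional fit vs DMSO, viability checked by MTT in same wells.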

A short description of assay [5]: CEETOX_H295R_ESTRADIOL: CeeTox H295R High-throughput Steroidogenesis Assay for Estradiol (AID 2283440).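 Also: estradiol secreted into medium quantified by LC-MS/MS after dansyl derivatisation.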 The following applies: actives raise or lower the signal. Summed up:
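Following OECD 456 with minor changes, H295R cells received 10 uM forskolin for 48 h and then test chemical for 48 h. Hormone output was read by HPLC-MS/MS, with cytotoxic concentrations diluted until MTT viability reached ≥70%.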

A short description of assay [6]: CEETOX_H295R_ESTRONE: CeeTox H295R High-throughput Steroidogenesis Assay for Estrone (AID 2283441).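 Also: estrone secreted into medium measured by LC-MS/MS after dansyl derivatization.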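 As to AC50: human adrenal H295R cells prestimulated with forskolin for two days.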 The following applies: actives raise or lower the signal. The essentials: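 H295R cells prestimulated 48 h with 10 uM forskolin, then exposed 48 h to chemicals in 0.1% DMSO final; estrone in medium extracted with MTBE, dansyl-derivatized, quantified by HPLC-MS/MS; bidirectional fitting versus DMSO, viability by MTT.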

Assay [7] can be described thus: CEETOX_H295R_PROG: CeeTox H295R High-throughput Steroidogenesis Assay for Progesterone (PROG) (AID 2283442).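 As to AC50: human H295R adrenal cells primed with 10 µM forskolin before dosing.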 The following applies: actives raise or lower the signal. Summed up:
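Adrenal H295R line, forskolin-stimulated (10 uM, 48 h) before dosing. 48 h exposure, 0.1% DMSO vehicle. Secreted progesterone by reverse-phase HPLC with ESI+ MS/MS quantification; DMSO-normalised bidirectional curve fit.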

Read-out in assay [8]: Tumor necrosis factor receptor superfamily member 6 (Homo sapiens) (UniProt P25445)
Briefly: LTEA_HepaRG_FAS: Life Technologies and Expression Analysis (LTEA) Assay for Fas cell surface death receptor (FAS) using HepaRG (AID 2283447). The note with it: mRNA level, 48 h; actives raise or lower the signal. Summed up: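 FAS transcript level was measured by TaqMan qRT-PCR against three housekeeping genes after 48 h chemical exposure. Cells were HepaRG, 0.5% DMSO vehicle, with a top concentration of 100 uM and half-log dilutions over eight points, in duplicate.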

Read-out in assay [9]: Fatty acid synthase (Homo sapiens) (UniProt P49327)
Briefly: LTEA_HepaRG_FASN: Life Technologies and Expression Analysis (LTEA) Assay for Fatty Acid Synthase (FASN) using HepaRG (AID 2283448). The following applies: mRNA level, 48 h; actives raise or lower the signal. Summed up: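 Differentiated HepaRG cells in serum-free induction medium exposed 48 h in duplicate to eight half-log concentrations, top 100 uM, 0.5% DMSO. FASN mRNA by qRT-PCR normalised to ACTB, GAPDH, POLR2A; bidirectional fit versus DMSO.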

Read-out in assay [10]: Cyclin D2 (CCND2), CCND2 (gene 894)
Briefly: LTEA_HepaRG_CCND2: Life Technologies and Expression Analysis (LTEA) Assay for Cyclin D2 (CCND2) using HepaRG (AID 2283449). The note with it: mRNA level, 48 h; actives raise or lower the signal. The essentials: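 Read-out is CCND2 mRNA level measured by qRT-PCR in human HepaRG liver cells and normalised to three housekeeping genes. Chemicals were applied for 48 h at up to 100 uM, with gain or loss fitted relative to 0.5% DMSO.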

Read-out in assay [11]: Cyclin Dependent Kinase Inhibitor 1A (CDKN1A), CDKN1A (gene 1026)
As to the kind of experiment: LTEA_HepaRG_CDKN1A: Life Technologies and Expression Analysis (LTEA) Assay for Cyclin Dependent Kinase Inhibitor 1A (CDKN1A) using HepaRG (AID 2283450). The note with it: mRNA level, 48 h; actives raise or lower the signal. Summed up: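 Cryopreserved HepaRG cells were plated and cultured 48 h, then switched to serum-free induction medium. Chemicals (eight half-log concentrations, top 100 uM, 0.5% DMSO) were applied for 48 h. Lysates underwent qRT-PCR for CDKN1A with housekeeping normalization.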

Read-out in assay [12]: Cyclin D1 (CCND1), CCND1 (gene 595)
Briefly: LTEA_HepaRG_CCND1: Life Technologies and Expression Analysis (LTEA) Assay for Cyclin D1 (CCND1) using HepaRG (AID 2283451). The following applies: mRNA level, 48 h; actives raise or lower the signal. Summed up: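 Human liver HepaRG line; 48 h dosing, 8 conc. ≤100 uM, 0.5% DMSO; TaqMan qRT-PCR mRNA, 3 housekeeping genes; bidirectional curve fit vs DMSO.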

Read-out in assay [13]: flavin-containing dimethylaniline monooxygenases 3 (FMO3), FMO3 (gene 2328)
Briefly: LTEA_HepaRG_FMO3: Life Technologies and Expression Analysis (LTEA) Assay for flavin-containing dimethylaniline monooxygenases 3 (FMO3) using HepaRG (AID 2283453). The following applies: mRNA level, 48 h; actives raise or lower the signal. The essentials:
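Differentiated HepaRG cells in serum-free induction medium, exposed 48 h in duplicate to 8 half-log concentrations up to 100 uM in 0.5% DMSO. FMO3 mRNA by qRT-PCR, normalized to ACTB, GAPDH, POLR2A; bidirectional fit vs DMSO.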

Read-out in assay [14]: Cytochrome P450 (CYP1A1), CYP1A1 (gene 1543)
As to the kind of experiment: LTEA_HepaRG_CYP1A1: Life Technologies and Expression Analysis (LTEA) Assay for Cytochrome P450 (CYP1A1) using HepaRG (AID 2283454). The note with it: mRNA level, 48 h; actives raise or lower the signal. Summed up:
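Induction of CYP1A1 mRNA in a human hepatic cell line was measured 48 h after dosing, with 1 mM phenobarbital as induction positive control and 0.5% DMSO vehicle as baseline for bidirectional curve fitting.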

Read-out in assay [15]: CFLAR gene, CFLAR (gene 8837)
Briefly: LTEA_HepaRG_CFLAR: Life Technologies and Expression Analysis (LTEA) Assay for CFLAR gene using HepaRG (AID 2283455). The note with it: mRNA level, 48 h; actives raise or lower the signal. Summed up:
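HepaRG, 48 h exposure, 8-pt conc-response (100 uM top, half-log), 0.5% DMSO vehicle, duplicates. CFLAR expression by qRT-PCR; ACTB/GAPDH/POLR2A normalization; gain or loss fit vs DMSO baseline.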

Read-out in assay [16]: Forkhead box O1 (FOXO1), FOXO1 (gene 2308)
As to the kind of experiment: LTEA_HepaRG_FOXO1: Life Technologies and Expression Analysis (LTEA) Assay for Forkhead box O1 (FOXO1) using HepaRG (AID 2283456). The note with it: mRNA level, 48 h; actives raise or lower the signal. The essentials:
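Readout is FOXO1 transcript level by multiplexed qRT-PCR against three housekeeping genes, curve-fitted in both directions relative to 0.5% DMSO vehicle. Human HepaRG cultures received chemicals for 48 h, up to 100 uM in half-log steps.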

Read-out in assay [17]: growth arrest and DNA damage 45 (GADD45A), GADD45A (gene 1647)
As to the kind of experiment: LTEA_HepaRG_GADD45A: Life Technologies and Expression Analysis (LTEA) Assay for growth arrest and DNA damage 45 (GADD45A) using HepaRG (AID 2283458). The note with it: mRNA level, 48 h; actives raise or lower the signal. Summed up: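 Differentiated HepaRG cells exposed 48 h in serum-free induction medium to 8 concentrations, top 100 uM in half-log steps, 0.5% DMSO. GADD45A mRNA quantified by qRT-PCR, normalized to ACTB, GAPDH and POLR2A; bidirectional fit versus DMSO.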

Assay [18] is described as follows: CEETOX_H295R_ANDR: CeeTox H295R High-throughput Steroidogenesis Assay for Androstenedione (ANDR) (AID 2283436). The note with it: actives raise or lower the signal. The essentials: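 Read-out is androstenedione secreted into medium, measured by tandem mass spectrometry after liquid-liquid extraction. Cells were H295R, dosed for 48 h per modified OECD 456; activity fitted in both directions relative to DMSO.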

Assay [19] in a line: CEETOX_H295R_TESTO: CeeTox H295R High-throughput Steroidogenesis Assay for Testosterone (TESTO) (AID 2283457).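 As to AC50: cells exposed to chemicals for 48 h before medium collection.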 The note with it: actives raise or lower the signal. The essentials:
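Testosterone synthesis is assessed in human adrenocortical H295R cells after 48 h of chemical exposure, using HPLC-MS/MS of extracted medium. Activity is fitted in both directions against DMSO control.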

Active and inactive are the calls of the source. The calls were made as follows: active = hit-call score of the fitted dose curve at least 0.9, where 1 is the maximum; inactive = score below 0.9.

For orientation: AC50 means the concentration at which the activity in the assay is half-maximal.

Sequence of Fatty acid synthase (Homo sapiens) (P49327 whole entry, looked up): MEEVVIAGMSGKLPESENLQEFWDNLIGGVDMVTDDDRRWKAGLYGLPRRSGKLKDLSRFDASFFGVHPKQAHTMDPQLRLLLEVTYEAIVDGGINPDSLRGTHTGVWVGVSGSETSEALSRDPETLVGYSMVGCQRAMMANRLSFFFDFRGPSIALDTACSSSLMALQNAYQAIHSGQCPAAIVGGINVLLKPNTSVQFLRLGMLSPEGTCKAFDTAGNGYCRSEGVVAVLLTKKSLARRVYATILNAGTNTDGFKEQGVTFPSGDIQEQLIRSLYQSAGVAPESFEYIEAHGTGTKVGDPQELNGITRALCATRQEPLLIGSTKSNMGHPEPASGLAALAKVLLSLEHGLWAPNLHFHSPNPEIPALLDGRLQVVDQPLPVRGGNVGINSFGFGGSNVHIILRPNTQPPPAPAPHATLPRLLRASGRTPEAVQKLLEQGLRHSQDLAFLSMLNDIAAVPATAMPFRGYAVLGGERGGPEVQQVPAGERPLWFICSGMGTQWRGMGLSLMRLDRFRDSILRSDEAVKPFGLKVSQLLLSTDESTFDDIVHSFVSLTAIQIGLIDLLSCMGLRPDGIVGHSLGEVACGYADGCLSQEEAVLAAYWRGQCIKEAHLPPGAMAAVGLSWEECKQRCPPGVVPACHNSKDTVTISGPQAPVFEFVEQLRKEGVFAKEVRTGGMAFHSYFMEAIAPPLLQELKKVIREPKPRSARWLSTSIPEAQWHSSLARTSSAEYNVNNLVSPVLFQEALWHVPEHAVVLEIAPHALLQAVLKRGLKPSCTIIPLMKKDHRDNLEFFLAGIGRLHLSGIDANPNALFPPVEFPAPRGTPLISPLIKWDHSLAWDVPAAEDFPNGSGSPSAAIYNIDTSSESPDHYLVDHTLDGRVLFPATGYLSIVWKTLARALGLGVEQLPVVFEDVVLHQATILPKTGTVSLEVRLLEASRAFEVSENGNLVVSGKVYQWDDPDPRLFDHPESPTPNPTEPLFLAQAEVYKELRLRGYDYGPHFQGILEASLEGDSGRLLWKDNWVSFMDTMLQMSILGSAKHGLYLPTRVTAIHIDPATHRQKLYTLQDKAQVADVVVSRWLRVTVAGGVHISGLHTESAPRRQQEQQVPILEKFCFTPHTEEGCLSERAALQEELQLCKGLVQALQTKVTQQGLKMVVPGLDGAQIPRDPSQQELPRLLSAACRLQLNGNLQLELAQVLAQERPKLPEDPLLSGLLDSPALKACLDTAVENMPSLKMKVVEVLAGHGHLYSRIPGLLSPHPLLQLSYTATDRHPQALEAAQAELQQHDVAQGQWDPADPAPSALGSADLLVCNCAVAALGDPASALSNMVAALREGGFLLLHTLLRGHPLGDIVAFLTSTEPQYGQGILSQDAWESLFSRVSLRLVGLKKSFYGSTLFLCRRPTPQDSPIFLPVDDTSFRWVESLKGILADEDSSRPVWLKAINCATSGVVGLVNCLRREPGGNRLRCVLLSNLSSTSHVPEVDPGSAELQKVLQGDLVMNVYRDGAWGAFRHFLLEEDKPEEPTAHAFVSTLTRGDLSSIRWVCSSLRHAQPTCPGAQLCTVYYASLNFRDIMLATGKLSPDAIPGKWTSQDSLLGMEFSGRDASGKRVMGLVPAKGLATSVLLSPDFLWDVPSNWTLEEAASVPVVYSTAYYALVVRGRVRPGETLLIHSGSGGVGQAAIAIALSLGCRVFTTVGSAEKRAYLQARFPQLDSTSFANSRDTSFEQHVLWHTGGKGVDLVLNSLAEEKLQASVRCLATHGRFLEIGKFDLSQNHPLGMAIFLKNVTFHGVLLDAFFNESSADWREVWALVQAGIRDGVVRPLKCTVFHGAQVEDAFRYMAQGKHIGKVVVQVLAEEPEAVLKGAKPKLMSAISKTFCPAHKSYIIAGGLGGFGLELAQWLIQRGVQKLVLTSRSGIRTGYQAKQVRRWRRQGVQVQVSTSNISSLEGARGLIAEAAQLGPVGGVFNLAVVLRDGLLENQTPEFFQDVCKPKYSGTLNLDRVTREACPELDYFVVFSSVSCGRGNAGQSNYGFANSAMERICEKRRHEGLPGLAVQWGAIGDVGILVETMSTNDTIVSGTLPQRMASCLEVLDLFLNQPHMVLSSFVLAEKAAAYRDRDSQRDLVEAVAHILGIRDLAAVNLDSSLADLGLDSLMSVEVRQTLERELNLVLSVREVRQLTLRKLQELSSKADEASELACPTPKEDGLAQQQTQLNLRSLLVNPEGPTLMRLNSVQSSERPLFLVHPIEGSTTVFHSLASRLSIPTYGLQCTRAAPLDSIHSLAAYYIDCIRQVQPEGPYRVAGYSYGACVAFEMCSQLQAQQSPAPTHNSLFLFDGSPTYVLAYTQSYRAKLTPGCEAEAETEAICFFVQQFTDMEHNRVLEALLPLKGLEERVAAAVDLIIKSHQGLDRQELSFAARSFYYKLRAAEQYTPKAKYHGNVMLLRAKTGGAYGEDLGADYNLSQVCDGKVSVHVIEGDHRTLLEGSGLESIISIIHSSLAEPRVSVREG

With `CCCCc1ccc(O)cc1`, the outcome in [1], in [4], in assay [5] and in assay [7] was inactive. For the same compound, the AC50 in assay [2] is 28.3 µM (active); in assay [3], 28.4 µM (active); in [6] it was 32.2 µM (active).
In the case of `CCOP(=S)(Oc1ccc([N+](=O)[O-])cc1)c1ccccc1` (centres undefined), the AC50 in [1] was 0.404 µM (active); in assay [7] it was 0.786 µM (active); in assay [14], 14.3 µM (active). Also, the call in assay [5], in [6], in assay [8], in assay [9], in assay [10] and in assay [11] was inactive. Moreover, the compound was classed as inactive in assay [12], in assay [13], in assay [15], in assay [16] and in assay [17].
Take `ClC(Cl)=C(c1ccc(Cl)cc1)c1ccccc1Cl`: the compound was classed as inactive in assay [1], in assay [18], in assay [2], in assay [3], in [4] and in assay [5]. Also, the compound was classed as inactive in assay [6], in [7] and in assay [19].
As to `Nc1ccc([N+](=O)[O-])cc1Cl`, the compound was classed as inactive in [1], in assay [18], in assay [2], in assay [3], in assay [4] and in assay [7]. In addition, the outcome in assay [19] was inactive.
Take `O=S1(=O)OCC2C(CO1)C1(Cl)C(Cl)=C(Cl)C2(Cl)C1(Cl)Cl` (centres undefined): the AC50 in assay [1] was 10 µM (active); in [3] it was 9.67 µM (active); in assay [4], 7.77 µM (active); in [7], 1.03 µM (active). The compound was classed as inactive in assay [2], in [5] and in assay [6].
As to `COP(N)(=S)OC`, the result in assay [1], in [18], in assay [2], in assay [3], in assay [4] and in [7] was inactive. In addition, the compound was called inactive in assay [19].
Regarding `O=P(Oc1ccccc1)(Oc1ccccc1)Oc1ccccc1`, the AC50 in [1] is 1.85 µM (active); in assay [7], 1.37 µM (active); in assay [11], 77.7 µM (active); in assay [14] it was 26 µM (active). For the same compound, the outcome in assay [2], in assay [3], in [4], in assay [5], in assay [8] and in assay [9] was inactive. Moreover, the compound was classed as inactive in assay [10], in [12], in assay [13], in [15], in [16] and in [17].
Consider `CO/N=C(/C(=O)OC)c1ccccc1COc1ccccc1C`, for which the AC50 in assay [1] was 4.07 µM (active); in assay [18], 21.2 µM (active); in assay [3], 9.52 µM (active); in [7] it was 4.24 µM (active); in [19], 9.76 µM (active). Besides, the outcome in [2] and in assay [4] was inactive.
